Screening data as filed in PubChem.
ERK AVP inh: inhibitors of vasopressin-stimulated ERK signaling pathway. HEK293-V1b, vasopressin-stimulated pERK AlphaScreen. 0.99% of 72,000 active. Potency, µM (titrated, usually from 57.5 µM), for the others: at the top dose activity, negative = inhibition, usual class: inhibitors. AID 995; further: on the % scale 0 is the no-effect control and ±100 the full control effect; nearly all actives have a fitted effect of over 55% in size
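Overnight-seeded V1b-HEK293 cells in 1% FBS got compound, then vasopressin (25 nM final, 5 min, 37C), then lysis buffer. AlphaScreen detection of phospho-ERK; activity normalized to basal and full-stimulation controls.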
HEK293 cAMP cs: parental HEK293 cAMP activation (counter-screen); 2.5% of 73,000 active; parental HEK293 CNG cAMP sensor, membrane potential fluorescence; AID 938; Potency, µM (series often up to 57.1 µM), without a hit: at the highest dose activation, actives largely listed as activators; further: % of control where 0% means no effect; nearly all actives have a fitted effect of over 55% in size
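Parental HEK 293 cells stably expressing a cAMP-gated CNG channel were loaded with membrane potential dye containing 100 uM RO 20-1724 for 60 min. Compound added for 30 min; depolarization read as fluorescence intensity at 590 nm.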
CRE-bla Fsk: modulators of forskolin-stimulated CRE signaling in CHO cells; AID 662; CHO CRE-bla reporter (cAMP response element driving beta-lactamase), forskolin EC10, beta-lactamase ratio; Potency, µM (highest dose often 38.2 µM), for inactives: top-dose activity change, negative = inhibition, most hits filed as activators; 2.5% of 71,000 active; active means well fitted activation curve with a large enough effect in the signal ratio, with a control signal flat, not every such curve was filed as active; inconclusive means small, poorly fitted or top-dose-only effect, or effect the other way, or a change in a side signal; the % refers to the signal ratio; further: % of control where 0% means no effect
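CHO CRE-bla cells, overnight plating in Opti-MEM with 0.5% dialyzed FBS; cpd titration + EC10 NKH 477, 3 h 37 °C; CCF4 2 h RT; ex 405/em 460 vs 530 ratio → %Activity, AC50.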
TSHR ag: activates the human thyroid stimulating hormone receptor. P16473. HEK293-CNG-TSHR cells (CNG channel as cAMP sensor), membrane potential dye, cAMP. Potency, µM (series often up to 57.1 µM), inactives show top-dose activation, actives largely listed as activators. 0.48% of 73,000 active. AID 926; active means well fitted activation curve with a large enough effect in the main read-out, with a control signal flat, not every such curve was filed as active; inconclusive means small, poorly fitted or top-dose-only effect, or a change in a side signal; inactive means no such curve, though single readings can be large or run the other way; % of control where 0% means no effect;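 further: the control signal comes from parental cells without the receptor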
Target sequence (P16473 whole entry, looked up): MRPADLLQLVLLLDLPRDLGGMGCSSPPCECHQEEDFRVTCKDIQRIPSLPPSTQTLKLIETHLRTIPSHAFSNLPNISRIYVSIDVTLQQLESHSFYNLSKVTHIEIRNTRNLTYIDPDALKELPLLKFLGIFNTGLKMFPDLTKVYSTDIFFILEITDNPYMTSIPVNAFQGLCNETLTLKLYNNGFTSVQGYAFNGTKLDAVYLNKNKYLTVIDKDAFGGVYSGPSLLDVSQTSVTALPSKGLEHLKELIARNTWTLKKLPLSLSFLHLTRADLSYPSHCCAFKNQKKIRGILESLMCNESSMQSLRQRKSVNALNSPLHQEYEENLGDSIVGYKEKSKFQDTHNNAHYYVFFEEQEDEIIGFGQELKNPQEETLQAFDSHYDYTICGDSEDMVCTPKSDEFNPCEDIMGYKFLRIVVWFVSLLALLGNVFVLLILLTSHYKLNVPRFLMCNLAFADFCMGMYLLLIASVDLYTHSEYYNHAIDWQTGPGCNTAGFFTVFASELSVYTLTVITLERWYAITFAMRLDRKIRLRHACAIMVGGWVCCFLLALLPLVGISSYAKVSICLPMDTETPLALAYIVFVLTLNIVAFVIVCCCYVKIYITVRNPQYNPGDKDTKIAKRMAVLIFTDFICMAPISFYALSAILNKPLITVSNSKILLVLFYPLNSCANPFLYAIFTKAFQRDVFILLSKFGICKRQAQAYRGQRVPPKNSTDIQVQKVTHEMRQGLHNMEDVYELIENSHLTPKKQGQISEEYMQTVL
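HEK 293 cells stably expressing TSHR and a modified CNG channel, with CNG-only parental cells as counterscreen, were preloaded 60 min at room temperature with membrane potential dye containing 100 uM RO 20-1724. Compound exposure was 30 min, and depolarization was read as fluorescence at 590 nm.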
Active calls of the source: *; [ ] = another dose, or the depositor's remark. Most compounds without a hit are left out; they make up all but 6% or so of the library. Unless noted, the call rests on the fitted dose curve; in most records, active means well fitted curve in the direction sought with a large enough effect; inconclusive means small, poorly fitted or top-dose-only effect, or another doubt; inactive means no such curve, though single readings can be large; an effect the other way counts as inactive or inconclusive. Potency means the concentration at half of the fitted maximal effect.

For O=C1C=C[C@@H](O)[C@@H]2[C@H]3C(=O)N(c4ccc(F)cc4F)C(=O)[C@@H]3CC[C@@H]12 the results were ERK AVP inh 11%[11.5 µM], HEK293 cAMP cs -3%[11.4 µM] and TSHR ag 2%[11.4 µM].
COCCNC(=O)c1ccccc1NC(=O)COc1ccccc1 was read as ERK AVP inh -14%, HEK293 cAMP cs 0%, CRE-bla Fsk 6% and TSHR ag 6%.
Screening Cn1c(-c2ccc(Br)o2)nc2ccccc21 returned ERK AVP inh -11%, HEK293 cAMP cs inconclusive, CRE-bla Fsk inconclusive and TSHR ag inconclusive.
For Brc1ccc2[nH]c3nc(SCCN4CCOCC4)nnc3c2c1 the results were ERK AVP inh -11%, HEK293 cAMP cs -7%, CRE-bla Fsk 2.5µM* and TSHR ag -2%[11.4 µM].
Screening CCOc1ccccc1C1C(C#N)=C(N)SC(N)=C1C#N returned ERK AVP inh 15%, HEK293 cAMP cs 22%, CRE-bla Fsk inconclusive and TSHR ag 5%.
`CCOC(=O)CN(C(=O)CNC(=O)c1ccco1)C(C(=O)NC1CCCC1)c1ccccc1OCC` (centres undefined) gave ERK AVP inh 11%, HEK293 cAMP cs inconclusive, CRE-bla Fsk -3% and TSHR ag inconclusive.
For CCOC(=O)CC(=O)CSc1ccc2nnc(-c3cccc(F)c3)n2n1 the results were ERK AVP inh 5%, HEK293 cAMP cs 7%, CRE-bla Fsk inconclusive and TSHR ag 6%[11.4 µM].
For CCOCCCn1c(=N)c(C(N)=S)cc2c(=O)n3cccc(C)c3nc21 the results were ERK AVP inh inconclusive, HEK293 cAMP cs -10%, CRE-bla Fsk 13µM* and TSHR ag -5%.
Screening CCCCOC(OCCCC)[C@H](O)CSc1ccc2ccccc2c1 returned ERK AVP inh -1%[11.5 µM], HEK293 cAMP cs 9%[11.4 µM] and TSHR ag -3%[11.4 µM].
`CC1Cc2nc(SCC(=O)Nc3nccs3)n(Cc3ccccc3)c(=O)c2S1` (centres undefined) gave HEK293 cAMP cs -1%, CRE-bla Fsk 13µM* and TSHR ag 6%.
Screening COC(=O)C/C=C\[C@@H](C)[C@@H](/C=N\OC[C@@H](O)[C@H]1O[C@H]2OC(C)(C)O[C@H]2[C@@H]1O)NS(=O)(=O)c1ccc(C)cc1 returned ERK AVP inh 7%[11.5 µM], HEK293 cAMP cs -3%[11.4 µM] and TSHR ag -9%[11.4 µM].
For COc1ccc(-c2nc3cnc(OC)nc3n(CCc3ccccc3)c2=O)cc1 the results were ERK AVP inh -1%, HEK293 cAMP cs inconclusive, CRE-bla Fsk inconclusive and TSHR ag inconclusive.
`O=C(CSc1nc2ccccc2s1)c1sc2sc3ccccc3[n+]2c1O` gave ERK AVP inh -1%[11.5 µM], HEK293 cAMP cs 3%[11.4 µM], CRE-bla Fsk 7%[7.6 µM] and TSHR ag 2%[11.4 µM].
`Cc1c(N=CC=Nc2c(C)n(C)n(-c3ccccc3)c2=O)c(=O)n(-c2ccccc2)n1C` gave ERK AVP inh -11%, HEK293 cAMP cs -2%[11.4 µM], CRE-bla Fsk inconclusive and TSHR ag -7%[11.4 µM].
For CCCC(c1nnnn1Cc1cccs1)N1CCN(c2ccc(OC)cc2)CC1 (centres undefined) the results were ERK AVP inh 3%, HEK293 cAMP cs inconclusive, CRE-bla Fsk 0% and TSHR ag inconclusive.
Screening Cn1nc(-c2ccc(Cl)cc2)c2cc(C(=O)N3CCOCC3)sc21 returned ERK AVP inh inconclusive, HEK293 cAMP cs 4%, CRE-bla Fsk 6.3µM* and TSHR ag 2%.
CC(=O)Nc1ccc(S(=O)(=O)Nc2nc3ccccc3nc2N2CCCC2)cc1 was read as ERK AVP inh -9%, HEK293 cAMP cs 12%, CRE-bla Fsk 13µM* and TSHR ag -7%.
O=C(CSc1ncnc2sc3c(c12)CCCCC3)NCc1ccco1 was read as ERK AVP inh -27%, HEK293 cAMP cs inconclusive, CRE-bla Fsk 13µM* and TSHR ag inconclusive.
CCOC(=O)c1c(C)n(C)c2ccc(OCC(O)Cn3nc(C)cc3C)cc12 (centres undefined) was read as ERK AVP inh -21%, HEK293 cAMP cs 2%, CRE-bla Fsk 13µM* and TSHR ag 8%.
`CCOC(=O)c1c(NC(=O)Cc2cccs2)sc(C(=O)N2CCCCC2)c1C` gave ERK AVP inh inconclusive, HEK293 cAMP cs inconclusive, CRE-bla Fsk 2µM* and TSHR ag inconclusive.
